# Assay results reported in PubChem BioAssay (NCI).
# Compounds without any hit were thinned out: in the full panel of roughly 83,000, 20% have a hit.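 Note: values are percent growth. 100 is the growth of untreated cells, values between 100 and 0 indicate rising inhibition; between -100 and 0 indicates cell death.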 Activity calls are given as the source filed them.
# Test system: HT29 colon
# Experiment: NCI-60 one-dose screen, 48 h (100 = growth as untreated, 0 = no growth, -100 = all killed)
# Conditions: 10 µM unless noted
# Experimental: Growth inhibition of the HT29 human tumor cell line is measured as a screen for anti-cancer activity. Cells are grown in 96 well plates and exposed to the test compound for 48 hours. Compounds are tested at a single concentration, which is 10^-5 M for most compounds. The reported endpoint is percent growth (GI% or GIPRCNT), where numbers from 0 - 100% represent growth inhibition, and numbers from -100% - 0 represent cell death. For example, a value of 40 represents 60% growth inhibition. A value of 0 means no net growth occurred over the course of the experiment. A value of -40 indicates 40% of cells at the beginning of the experiment died by the end of the experiment. A value of -100 means all cells are dead at the end of the experiment.
# NCI-60 Human Tumor Cell Lines Screen was performed using the standard one-dose NCI protocol, which is described in more detail at https://dtp.cancer.gov/discovery_development/nci-60/default.htm.
# Compounds with GIPRCNT values below 10 were considered active. Activity score was based on GIPRCNT using the following formula: […]
# Score is 0 for GIPRCNT values of 100 or above, 50 for GIPRCNT values of 0, and 100 for GIPRCNT values of -100.
row,Compound,growth
1,Cc1ccc(C(=O)/C(=C/c2ccc([N+](=O)[O-])cc2)SCc2ccc(Cl)cc2)cc1,-22.7% (active)
2,CCN(CC)CC[n+]1cc2cc(OC)c(OC)cc2c2ccc3cc4c(cc3c21)OCO4,-50.1% (active)
3,Oc1c(Cl)cc(Cl)c(Cl)c1CNCCNCc1c(O)c(Cl)cc(Cl)c1Cl,26.8% (inactive)
4,N#C/C(=C\c1ccc([N+](=O)[O-])s1)c1nc2cc(Br)ccc2s1,21.8% (inactive)
5,COc1ccc(C(=O)c2cc(C)c(OC)c(C)c2)c(OC)c1NC(C)=O,3.24% (active)
6,COc1ccc(C(=O)Cn2c(C(=O)c3ccccc3)nc3ccccc32)cc1,14.2% (inactive)
7,O=[N+]([O-])CC(c1ccccc1)c1c[nH]c2ccccc12 (stereo not given),12.5% (inactive)
8,O=C(Nc1ccc(F)cc1)Nc1ccc(NC(=O)c2cc(Cl)nc3ccccc23)cc1,65.3% (inactive)
9,COc1ccc(OC)c(CCn2cncc2-c2c[nH]c3ccccc23)c1,86.6% (inactive)
10,CC(=O)N1N=C(c2ccc(-n3ccc(C(F)(F)F)n3)c(F)c2)CC1c1ccc[nH]1 (stereo not given),102% (inactive)
11,Cc1nc2ccc(Cl)cn2c1-c1nnc(SCc2ccc([N+](=O)[O-])cc2)o1,83.9% (inactive)
12,O=S(=O)(NCCNc1nccc(-c2c(-c3cccc(F)c3)nc3sccn23)n1)c1ccc(Br)cc1,28.2% (inactive)
13,Oc1ccc(C2c3ccccc3Oc3ccccc32)c2cccnc12,21.7% (inactive)
14,C=C(C)[C@@H]1CC[C@]2(C(=O)N3CCN(C)CC3)CC[C@]3(C)[C@H](CC[C@@H]4[C@@]5(C)CC[C@H](O)C(C)(C)[C@@H]5CC[C@]43C)[C@@H]12,-90.4% (active)
15,CC(=O)Nc1ccc(-c2ccc3c(c2)NC(=O)/C3=C\c2ccc[nH]2)cc1,90.6% (inactive)
16,C[C@H]1[C@H](C)CC[C@]2(C(=O)Nc3ccc4ncccc4c3)CC[C@]3(C)C(=CC[C@@H]4[C@@]5(C)CCCNC(C)(C)[C@@H]5CC[C@]43C)[C@H]12,-88.5% (active)
17,COc1ccc2c(c1)oc1c(C)c3c(c(C)c12)C(=O)N(N)C3=O,6.15% (active)
18,Cc1ccc(NS(=O)(=O)c2ccc(-c3cnc(C4CC4)o3)cc2)cc1C(F)(F)F,28.5% (inactive)
19,CCOC(=O)c1cc(C#N)n2ccc3ccccc3c12,101% (inactive)
20,O=S(=O)(NCCNc1nccc(-c2c(-c3cccc(O)c3)nc3occn23)n1)c1ccccc1,38.1% (inactive)

row,Compound,growth
1,CCOC(=O)c1cc(C(=O)c2ccc(OC)c(OC)c2)n2ccc(/C=C/c3cc[n+](CC(=O)c4ccc(OC)c(OC)c4)cc3)cc12,95.5% (inactive)
2,CCCCNC(=O)Oc1ccc(/C(=C(\C)c2ccccc2)c2ccc(OCCN3CCCCC3)cc2)cc1,0.947% (active)
3,COc1ccc(/C=C/c2nc(Nc3ccc(S(=O)(=O)Nc4nc(C)cc(C)n4)cc3)c3ccccc3n2)cc1,62.2% (inactive)
4,O=C1OC(Cc2ccccc2)C1c1ccccc1 (stereo not given),106% (inactive)
5,CCOc1ccc(Nc2nc(-c3ccc4c(c3)NC(=O)CO4)cs2)cc1,62% (inactive)
6,COc1cc(/C=C\c2cc(/C=C\c3ccc(O)c(OC)c3)n(C(=O)COc3ccccc3)n2)ccc1O,-33.2% (active)
7,N#Cc1cccc(-c2ccc3c(c2)NC(=O)/C3=C\c2ccc[nH]2)c1,53.7% (inactive)
8,N#CC1C(C#N)C2c3ccccc3C=CN2C1C(=O)c1ccc(Br)cc1 (stereo not given),86.8% (inactive)
9,CCN(CC)c1ccc(/C=N/NC(=O)CSc2nc3ccccc3c(=O)n2Cc2ccc(S(N)(=O)=O)cc2)c(O)c1,32.1% (inactive)
10,O=C(Cn1c[n+](CC(=O)c2ccc([N+](=O)[O-])cc2)c2ccccc21)Nc1cccc2cccnc12,40.4% (inactive)
11,CCCN1[C@@H]2CC[C@H]1/C(=C\c1ccc(OC)c(OC)c1)C(=O)/C2=C/c1ccc(OC)c(OC)c1,30% (inactive)
12,CC(=O)O[C@@H]1C2CCC3C(CC[C@@]4(C)C3CC[C@@H]4C(C)N(C)C)[C@@]2(C)CC[C@@H]1NC(=O)C=C(C)C (stereo not given in full),-39.5% (active)
13,CCCCOc1ccc(/C(C)=N/Nc2cc(C)nc3ccc(Br)cc23)cc1,45.1% (inactive)
14,COc1cc(C2=NN(C(C)=O)C(c3cc(OC)c(OC)c(OC)c3)C2)ccc1O (stereo not given),8.21% (active)
15,Fc1ccc(-c2cn3c(nc4ccccc43)c(-c3ccccc3)n2)cc1,78.4% (inactive)
16,N#CC1=C(/N=C/c2ccccc2)Oc2c(ccc3ccccc23)C1c1ccc([N+](=O)[O-])cc1 (stereo not given),102% (inactive)
17,CC(=O)O[C@H]1Cc2c([nH]c3ccccc23)[C@@H](c2ccc(Cl)cc2)N1C(=O)CCNC(C)(C)C,29% (inactive)
18,O=S(=O)(NCCNc1nccc(-c2c(-c3cccc(F)c3)nc3sccn23)n1)c1ccccc1,23.2% (inactive)
19,COc1ccc(C(C)=O)c(OC)c1,92% (inactive)
20,O=C(O)c1ccc(-c2nn(-c3ccc(C(F)(F)F)cc3)cc2CNc2ccc(Oc3ccccc3)cc2)cc1,67% (inactive)
